A number with no mark means an inactive call. Activity calls are given as the source filed them. Calls follow the shape of the dose curve; as a rule, active = well fitted curve in the direction sought with a large enough effect; inactive = no such curve, though single readings can be large or run the other way.
Each molecule was assayed against Alpha-galactosidase A (Homo sapiens) (UniProt P06280) (assay: Counterscreen for Glucocerebrosidase Inhibitors: qHTS Assay for Human alpha-Galactosidase at pH 4.5 (AID 992; also: 0% is about no effect)). Conditions: purified enzyme, fluorogenic substrate; series mostly up to 76.9 µM; activity change, negative = inhibition: at the top concentration.
Sequence of Alpha-galactosidase A (Homo sapiens) (P06280 whole entry, looked up): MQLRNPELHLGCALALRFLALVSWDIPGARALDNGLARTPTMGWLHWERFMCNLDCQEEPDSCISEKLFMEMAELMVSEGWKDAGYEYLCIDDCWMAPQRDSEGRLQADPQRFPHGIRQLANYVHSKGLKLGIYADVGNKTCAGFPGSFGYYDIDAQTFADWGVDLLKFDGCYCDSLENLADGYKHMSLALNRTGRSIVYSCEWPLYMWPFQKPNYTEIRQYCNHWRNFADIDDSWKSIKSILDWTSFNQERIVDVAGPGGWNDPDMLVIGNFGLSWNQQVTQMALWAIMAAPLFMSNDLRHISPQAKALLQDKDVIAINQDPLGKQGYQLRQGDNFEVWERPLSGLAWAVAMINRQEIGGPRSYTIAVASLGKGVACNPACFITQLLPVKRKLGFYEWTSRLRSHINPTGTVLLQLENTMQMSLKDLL
Method in brief: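 Concentration-response curves (0.7 nM to 77 uM final) were modeled with the Hill equation to give AC50. Reactions: 2 nM enzyme, 80 uM fluorogenic alpha-galactoside, pH 4.5 citric acid buffer, 20 min, room temperature.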
With `CC[C@@H]1Cc2cc(O)ccc2C2=C1c1ccc(O)cc1C[C@H]2CC` the “activity change, negative = inhibition” value was 80.4%.
With `O=C(O)/C(=C/c1c(C(=O)O)[nH]c2cc(Cl)cc(Cl)c12)c1ccccc1` the “activity change, negative = inhibition” value was -2.89%.
For `O=C(O)C1=CCCNC1`, the “activity change, negative = inhibition” value was 1.83%.
In the case of `NC(=Nc1ccccc1)NC(=O)c1nc(Cl)c(N)nc1N`, the “activity change, negative = inhibition” value is reported as -2.55%.
`CCN(CC)CCCCCCCCOC(=O)c1cc(OC)c(OC)c(OC)c1` was tested, and the “activity change, negative = inhibition” value was -4.57%.
`CCCc1c(OCCCOc2ccc(OCC(=O)O)cc2)ccc(C(C)=O)c1O` was tested, and the “activity change, negative = inhibition” value was 6.34%.
In the case of `CCN(CC)CCOC(=O)c1cc(Cl)c(N)cc1OC`, the “activity change, negative = inhibition” value is reported as -0.95%.
For `Nc1ccc2c3c(cccc13)C(=O)NC2=O`, the “activity change, negative = inhibition” value was -3.42%.
With `NC(N)=NC(N)=Nc1ccccc1` the “activity change, negative = inhibition” value was -0.951%.
For `COc1ccc2c(c1)c(CC(=O)O)c(C)n2Cc1ccc(Cl)cc1`, the “activity change, negative = inhibition” value was 0.552%.
In the case of `CCCCCCN(CCCCCC)C(=O)Cc1c(-c2ccc(F)cc2)[nH]c2ccccc12`, the “activity change, negative = inhibition” value is reported as -14%.
In the case of `COc1ccc2c(c1)c(CC(=O)O)c(C)n2C(=O)c1ccccc1`, the “activity change, negative = inhibition” value is reported as -2.45%.
In the case of `Cn1c(=O)c2[nH]c(C3CCCC3)nc2n(C)c1=O`, the “activity change, negative = inhibition” value is reported as -1.11%.
In the case of `N[C@@H](Cc1ccc(O)c(I)c1)C(=O)O`, the “activity change, negative = inhibition” value is reported as 0.494%.
With `Nn1nnc2ccccc21` the “activity change, negative = inhibition” value was 0.469%.
In the case of `CC(C)Cn1c(=O)n(C)c(=O)c2[nH]cnc21`, the “activity change, negative = inhibition” value is reported as 3.01%.
`CN1CCN(c2nc3cc(C(F)(F)F)ccc3n3cccc23)CC1` was tested, and the “activity change, negative = inhibition” value was -3.85%.
`N#C/C(=C\c1ccc(O)c(O)c1)C(=O)NCCCNC(=O)/C(C#N)=C/c1ccc(O)c(O)c1` was tested, and the “activity change, negative = inhibition” value was -5.4%.
With `CCCCCCCC/C=C\CCCCCCCC(=O)NCCc1ccc(O)c(O)c1` the “activity change, negative = inhibition” value was -15.5%.
`CC[N+](CC)(CC)CC(=O)Nc1c(C)cccc1C` was tested, and the “activity change, negative = inhibition” value was -0.939%.
For `NC(=O)CNCCC(c1ccccc1)c1ccccc1`, the “activity change, negative = inhibition” value was -1.4%.
In the case of `O=C(O)C1CCNCC1`, the “activity change, negative = inhibition” value is reported as 0.637%.
With `CCCn1c(=O)c2c(ncn2C)n(CCC)c1=O` the “activity change, negative = inhibition” value was -2.25%.
In the case of `Cc1ccc([N+](=O)[O-])cc1S(=O)(=O)N(C)C`, the outcome is reported as “inactive”.
For `S=C(S)N1CCCC1`, the “activity change, negative = inhibition” value was -0.0853%.
`O=S(=O)(c1cccc2c(Cl)cccc12)N1CCCNCC1` was tested, and the “activity change, negative = inhibition” value was 2.47%.
In the case of `NCCCCN`, the “activity change, negative = inhibition” value is reported as -2.25%.
With `NC1(C(=O)O)CCCCC1` the “activity change, negative = inhibition” value was -0.131%.
`O=c1onc2n1-c1cc(Br)ccc1OC2` was tested, and the “activity change, negative = inhibition” value was -1.44%.
With `N=C(N)SCCN` the “activity change, negative = inhibition” value was -0.0193%.
With `O=C(O)/C=C/c1ccc(O)c(O)c1` the “activity change, negative = inhibition” value was 0.144%.
In the case of `COCc1nc2c([nH]1)c(=O)n(C)c(=O)n2CC(C)C`, the “activity change, negative = inhibition” value is reported as -0.862%.
For `CNCCNS(=O)(=O)c1cccc2cnccc12`, the “activity change, negative = inhibition” value was -1.03%.
`NCCNS(=O)(=O)c1cccc2c(Cl)cccc12` was tested, and the “activity change, negative = inhibition” value was 1.42%.
`NC(N)=NC(N)=Nc1cccc(Cl)c1` was tested, and the “activity change, negative = inhibition” value was 3.28%.
`COc1cc2c(CCNC(C)=O)c[nH]c2cc1O` was tested, and the “activity change, negative = inhibition” value was -1.88%.
In the case of `N=C(N)c1ccc(OCCCCCOc2ccc(C(=N)N)cc2)cc1` (tested in a mixture with another compound), the “activity change, negative = inhibition” value is reported as -1.68%.
`Cc1nc2c(OCc3ccccc3)cccn2c1CC#N` was tested, and the “activity change, negative = inhibition” value was -1.26%.
For `Oc1ccc(Cn2cc[nH]c2=S)cc1`, the “activity change, negative = inhibition” value was -0.813%.

From PubChem BioAssay (NCATS)
